Measurements as given in PubChem BioAssay (NCATS).
Inconclusive results are not listed. Active and inactive are the calls of the source. Calls follow the shape of the dose curve; as a rule, active = well fitted curve in the direction sought with a large enough effect; inconclusive = small, poorly fitted or top-dose-only effect, or another doubt; inactive = no such curve, though single readings can be large; an effect the other way counts as inactive or inconclusive. Where a SMILES comes first, the peptide text is derived from it. The star is where a group is joined. PhAc = O=C(Cc1ccccc1)*

Tests used:
[1] = test system: NIH3T3; assay: qHTS assay to identify novel small-molecules to repurpose for Merkel cell carcinoma treatment (AID 1296009); conditions: MCC and control cell lines, CellTiter-Glo viability, 72 h; at 44.8 µM (top of the series) unless noted; also: nearly all actives have a fitted effect of over 60% in size
Summary of the method: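 Dose-response viability screen; 72 hr exposure at 37 degree celsius; CellTiter-Glo added, 10 min room temperature, luminescence read; RLUs scaled between no-cell and DMSO wells.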

[2] = test system: CASKI; assay: Primary qHTS to identify gynecologic anti-cancer compounds using libraries of approved drugs and bioactive compounds (AID 1345084); conditions: Gynecologic cancer cell panel viability, ATPlite luminescence, 48 h; series mostly up to 57.5 µM; also: % is scaled to controls: 0 for no effect and ±100 for the full control effect; nearly all actives have a fitted effect of over 55% in size
Summary of the method: (§1)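 Cell viability after 48 h drug treatment, ATPlite luminescence readout; five doses.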

[3] = test system: HeLa; assay: as above; conditions: Gynecologic cancer cell panel viability, ATPlite luminescence, 48 h; series mostly up to 57.5 µM
Summary of the method: as §1

[4] = test system: Hek293T; assay: as above; conditions: Gynecologic cancer cell panel viability, ATPlite luminescence, 48 h, control line for the selectivity index; series mostly up to 57.5 µM
Summary of the method: as §1

[5] = test system: JEG-3; assay: as above; conditions: Gynecologic cancer cell panel viability, ATPlite luminescence, 48 h; series mostly up to 57.5 µM
Summary of the method: as §1

[6] = test system: SKOV3; assay: as above; conditions: Gynecologic cancer cell panel viability, ATPlite luminescence, 48 h; series mostly up to 57.5 µM
Summary of the method: as §1

[7] = test system: Tov-21-G; assay: as above; conditions: Gynecologic cancer cell panel viability, ATPlite luminescence, 48 h; series mostly up to 57.5 µM
Summary of the method: as §1

[8] = test system: Tov112D; assay: as above; conditions: Gynecologic cancer cell panel viability, ATPlite luminescence, 48 h; series mostly up to 57.5 µM
Summary of the method: as §1

[9] = test system: C33A; assay: as above; conditions: Gynecologic cancer cell panel viability, ATPlite luminescence, 48 h; series mostly up to 57.5 µM
Summary of the method: as §1

[10] = test system: CAOV3; assay: as above; conditions: Gynecologic cancer cell panel viability, ATPlite luminescence, 48 h; series mostly up to 57.5 µM
Summary of the method: as §1

[11] = test system: Es-2; assay: as above; conditions: Gynecologic cancer cell panel viability, ATPlite luminescence, 48 h; series mostly up to 57.5 µM
Summary of the method: as §1

[12] = test system: OV90; assay: as above; conditions: Gynecologic cancer cell panel viability, ATPlite luminescence, 48 h; series mostly up to 57.5 µM
Summary of the method: as §1

[13] = test system: PA-1; assay: as above; conditions: Gynecologic cancer cell panel viability, ATPlite luminescence, 48 h; series mostly up to 57.5 µM
Summary of the method: as §1

Cc1nnc(-c2ccc3occ(-c4ccc(S(C)=O)cc4)c3c2)o1 (stereo not given)
inactive: outcome [1] | outcome [2] | Potency [3] | Potency [4] | Potency [5] | Potency [6] | Potency [7] | Potency [8]

COc1cc(OC)cc(-c2ccc3c(-c4ccc(F)cc4)[nH]nc3n2)c1
inactive: Potency [9] | Potency [10] | outcome [2] | Potency [11] | Potency [3] | Potency [4] | Potency [5] | Potency [12] | Potency [13] | Potency [6] | Potency [7] | Potency [8]

CCOC(=O)CNC(=O)[C@@H]1CCCN1C(=O)Cc1ccccc1 (PhAc-Pro-Gly-OEt)
inactive: Potency [9] | Potency [10] | outcome [2] | Potency [11] | Potency [3] | Potency [4] | Potency [5] | Potency [12] | Potency [13] | Potency [6] | Potency [7] | Potency [8]

CC(=O)OC1CC(C(C)(C)O)OC2CCC3(C)OC4=C(C(=O)C=C5C(C)C(OC(C)=O)C6(C)C(C)OC546)C(O)C3C12C (stereo not given)
inactive: Potency [9] | Potency [10] | outcome [2] | Potency [11] | Potency [3] | Potency [4] | Potency [5] | Potency [12] | Potency [13] | Potency [6] | Potency [7] | Potency [8]

C=C1CCC2C(C)(C)CC(O)CC2(C)C1CCC(C)CC(=O)O (stereo not given)
inactive: Potency [9] | Potency [10] | outcome [2] | Potency [11] | Potency [3] | Potency [4] | Potency [5] | Potency [12] | Potency [13] | Potency [6] | Potency [7] | Potency [8]

CC1CC(=O)[C@]2(O)C(C(=O)OCCc3ccc(O)cc3)=CO[C@@H](O[C@@H]3O[C@H](CO)[C@@H](O)[C@H](O)[C@H]3O)[C@H]12 (stereo not given in full)
inactive: Potency [9] | Potency [10] | outcome [2] | Potency [11] | Potency [3] | Potency [4] | Potency [5] | Potency [12] | Potency [13] | Potency [6] | Potency [7] | Potency [8]

O=C(/C=C/c1ccc(O)cc1)OCC1OC(O)C(OC2OC(CO)C(O)C(O)C2O)C(O)C1O (stereo not given)
inactive: Potency [9] | Potency [10] | outcome [2] | Potency [11] | Potency [3] | Potency [4] | Potency [5] | Potency [12] | Potency [13] | Potency [6] | Potency [7] | Potency [8]

CC(C)(O)/C=C/C(=O)[C@](C)(O)[C@H]1[C@H](O)C[C@@]2(C)[C@@H]3CC=C4[C@@H](C=C(O[C@@H]5O[C@H](CO)[C@@H](O)[C@H](O)[C@H]5O)C(=O)C4(C)C)[C@]3(C)C(=O)C[C@]12C
inactive: Potency [9] | Potency [10] | outcome [2] | Potency [11] | Potency [3] | Potency [4] | Potency [5] | Potency [12] | Potency [13] | Potency [6] | Potency [7] | Potency [8]

CC(=O)C1CCC(=O)N1Cc1ccccc1 (stereo not given)
inactive: Potency [9] | Potency [10] | outcome [2] | Potency [11] | Potency [3] | Potency [4] | Potency [5] | Potency [12] | Potency [13] | Potency [6] | Potency [7] | Potency [8]

C=C(CCO[C@@H]1O[C@H](CO)[C@@H](O)[C@H](O)[C@H]1O)C(=O)O
inactive: Potency [9] | Potency [10] | outcome [2] | Potency [11] | Potency [3] | Potency [4] | Potency [5] | Potency [12] | Potency [13] | Potency [6] | Potency [7] | Potency [8]

CCC(C)C(=O)O[C@H]1[C@@H](O[C@H]2O[C@H](CO)[C@@H](O)[C@H](O)[C@H]2O)O[C@H](CO)[C@@H](O)[C@@H]1O (stereo not given in full)
inactive: Potency [9] | Potency [10] | outcome [2] | Potency [11] | Potency [3] | Potency [4] | Potency [5] | Potency [12] | Potency [13] | Potency [6] | Potency [7] | Potency [8]

CC1(C)CC[C@]2(C(=O)O)[C@H](O)C[C@]3(C)C(=CCC4[C@@]5(C)CC[C@H](O[C@@H]6OC[C@@H](O)[C@H](O)[C@H]6O)[C@@](C)(C(=O)O)C5CC[C@]43C)[C@@H]2C1 (stereo not given in full)
inactive: Potency [9] | Potency [10] | outcome [2] | Potency [11] | Potency [3] | Potency [4] | Potency [5] | Potency [12] | Potency [13] | Potency [6] | Potency [7] | Potency [8]

Cc1noc2c1-c1ccccc1C(c1ccc(Cl)cc1)=N[C@H]2CC(N)=O
inactive: Potency [9] | Potency [10] | outcome [2] | Potency [11] | Potency [3] | Potency [4] | Potency [5] | Potency [12] | Potency [13] | Potency [6] | Potency [7] | Potency [8]

CC1(C)CCC[C@@]2(C)[C@H]1[C@H](O)C=C(CO)[C@]2(O)CO
inactive: Potency [9] | Potency [10] | outcome [2] | Potency [11] | Potency [3] | Potency [4] | Potency [5] | Potency [12] | Potency [13] | Potency [6] | Potency [7] | Potency [8]

CC1(C)OC(=O)C=C[C@@]2(C)C1CC(=O)[C@]1(C)C2CC[C@@]2(C)[C@H](c3ccoc3)OC(=O)[C@H]3O[C@]321 (stereo not given in full)
inactive: Potency [9] | Potency [10] | outcome [2] | Potency [11] | Potency [3] | Potency [4] | Potency [5] | Potency [12] | Potency [13] | Potency [6] | Potency [7] | Potency [8]

CC1(C)COC(=O)[C@@H]1O[C@@H]1O[C@H](CO)[C@@H](O)[C@H](O)[C@H]1O
inactive: Potency [9] | Potency [10] | outcome [2] | Potency [11] | Potency [3] | Potency [4] | Potency [5] | Potency [12] | Potency [13] | Potency [6] | Potency [7] | Potency [8]

CC1(C)CC[C@]2(C(=O)O)CC[C@]3(C)C(=CCC4[C@@]5(C)C[C@@H](O)[C@H](O)[C@@](C)(CO)C5CC[C@]43C)C2C1 (stereo not given in full)
inactive: Potency [9] | Potency [10] | outcome [2] | Potency [11] | Potency [3] | Potency [4] | Potency [5] | Potency [12] | Potency [13] | Potency [6] | Potency [7] | Potency [8]

COc1cc(O)cc(C)c1C(=O)OC1C(CO)OC(n2ccc(=O)[nH]c2=O)C1OC(C)=O (stereo not given)
inactive: Potency [9] | Potency [10] | outcome [2] | Potency [11] | Potency [3] | Potency [4] | Potency [5] | Potency [12] | Potency [13] | Potency [6] | Potency [7] | Potency [8]

Nc1ncnc2c1ncn2[C@H]1O[C@@H](C(=O)N2CCN(CC(=O)Nc3cccc4c3CNC4=O)CC2)[C@H](O)[C@@H]1O
inactive: Potency [9] | Potency [10] | outcome [2] | Potency [11] | Potency [3] | Potency [4] | Potency [5] | Potency [12] | Potency [13] | Potency [6] | Potency [7] | Potency [8]

C[C@@H]1O[C@@H](O[C@H]2[C@H](O)[C@@H](O)[C@H](OC[C@H]3O[C@@H](OC(=O)[C@]45CCC(C)(C)C[C@H]4C4=CCC6[C@@]7(C)C[C@@H](O)[C@H](O)[C@@](C)(CO)C7[C@H](O)C[C@@]6(C)[C@]4(C)CC5)[C@H](O)[C@@H](O)[C@@H]3O)O[C@@H]2CO)[C@H](O)[C@H](O)[C@H]1O (stereo not given in full)
inactive: activity change, negative = cytotoxicity [9] 15% [at 11.6 µM] | activity change, negative = cytotoxicity [10] -8.06% [at 11.6 µM] | activity change, negative = cytotoxicity [2] -1.59% [at 11.6 µM] | activity change, negative = cytotoxicity [11] -1.56% [at 11.6 µM] | activity change, negative = cytotoxicity [3] 13.5% [at 11.6 µM] | activity change, negative = cytotoxicity [4] -2.97% [at 11.6 µM] | activity change, negative = cytotoxicity [5] -6.46% [at 11.6 µM] | activity change, negative = cytotoxicity [12] -3.81% [at 11.6 µM] | activity change, negative = cytotoxicity [13] 2.94% [at 11.6 µM] | activity change, negative = cytotoxicity [6] -6.07% [at 11.6 µM] | activity change, negative = cytotoxicity [7] -3.2% [at 11.6 µM] | activity change, negative = cytotoxicity [8] -3.4% [at 11.6 µM]

Cc1cc(OCCN2CCOCC2)nn1-c1ccc2ccccc2c1
inactive: Potency [9] | Potency [10] | outcome [2] | Potency [11] | Potency [3] | Potency [4] | Potency [5] | Potency [12] | Potency [13] | Potency [6] | Potency [7] | Potency [8]

C=C1CC23CC1CCC2C12OC(=O)C(C)(C(O)CC1O)C2C3C(=O)O (stereo not given)
inactive: Potency [9] | Potency [10] | outcome [2] | Potency [11] | Potency [3] | Potency [4] | Potency [5] | Potency [12] | Potency [13] | Potency [6] | Potency [7] | Potency [8]

COC1OC(O)C2(CCC3(O2)C(C)CC2OC(=O)C4(C)CCCC3(C)C24)C1O (stereo not given)
inactive: Potency [9] | Potency [10] | outcome [2] | Potency [11] | Potency [3] | Potency [4] | Potency [5] | Potency [12] | Potency [13] | Potency [6] | Potency [7] | Potency [8]

CCC(C)C(=O)O[C@H]1C[C@](C)(O)[C@]23OC(C)(C)[C@H](C[C@H](OC(=O)c4ccccc4)[C@]2(COC(C)=O)[C@H]1OC(=O)C(C)CC)[C@H]3OC(C)=O (stereo not given in full)
inactive: Potency [9] | Potency [10] | outcome [2] | Potency [11] | Potency [3] | Potency [4] | Potency [5] | Potency [12] | Potency [13] | Potency [6] | Potency [7] | Potency [8]

COc1cc(/C=C/c2ccccc2)c(C(=O)O)c(O)c1CC=C(C)C
inactive: Potency [9] | Potency [10] | outcome [2] | Potency [11] | Potency [3] | Potency [4] | Potency [5] | Potency [12] | Potency [13] | Potency [6] | Potency [7] | Potency [8]

COc1cc(O)cc2c1C(=O)OC(C)C2 (stereo not given)
inactive: Potency [9] | Potency [10] | outcome [2] | Potency [11] | Potency [3] | Potency [4] | Potency [5] | Potency [12] | Potency [13] | Potency [6] | Potency [7] | Potency [8]

O=C(Nc1ccc(N2CCC(C(=O)N3CCOCC3)CC2)cc1)c1cnc(Oc2ccccc2)nc1
inactive: Potency [9] | Potency [10] | outcome [2] | Potency [11] | Potency [3] | Potency [4] | Potency [5] | Potency [12] | Potency [13] | Potency [6] | Potency [7] | Potency [8]
